# Assay results from PubChem BioAssay (NCATS).
# Inconclusive results are not listed. The source made the active and inactive calls. Calls come from the whole dose curve; as a rule, active = well fitted curve in the direction sought with a large enough effect; inconclusive = small, poorly fitted or top-dose-only effect, or another doubt; inactive = no such curve, though single readings can be large; an effect the other way counts as inactive or inconclusive.
# Tested on: not listed separately
# Assay: Validation screen for small molecules that induce DNA re-replication in MCF 10A normal breast cells (AID 463097); note: 0% is about no effect; nearly all actives have a fitted effect of over 60% in size
# Settings: MCF 10A cells, DNA re-replication phenotype imaging; series mostly up to 46.1 µM; re-replication induction: at the top concentration
# Procedure, shortened: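 Following 48 hr compound incubation (37 C, 5% CO2), MCF 10A cells receive Hoechst for 40 min at 37 C. Nuclei are then scanned (excitation 405 nm, emission 500-530 nm) for total fluorescence intensity.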
row,SMILES,re-replication induction
1,CC(N=C(NC#N)Nc1ccncc1)C(C)(C)C (stereo not drawn),-8.01% (inactive)
2,COCCCC/C(=N\OCCN)c1ccc(C(F)(F)F)cc1,-1.64% (inactive)
3,Cc1nc2ccccn2c(=O)c1CCN1CCC(C(=O)c2ccc(F)cc2)CC1,4.04% (inactive)
4,COC(=O)[C@@H](N)Cc1ccc(O)c(O)c1,-0.821% (inactive)
5,CCCN1C[C@H](CSC)C[C@@H]2c3cccc4[nH]cc(c34)C[C@H]21,2.71% (inactive)
6,CCn1cc(C(=O)O)c(=O)c2cc3c(cc21)OCO3,2.22% (inactive)
7,CN(C(=O)CCCOc1ccc2[nH]c(=O)ccc2c1)C1CCCCC1,11.7% (inactive)
8,NC(N)=N/N=C/c1c(Cl)cccc1Cl,-1.14% (inactive)
9,CCn1nc(C(=O)O)c(=O)c2cc3c(cc21)OCO3,-8.52% (inactive)
10,C[N+](C)(C)CCCCCCCCCC[N+](C)(C)C,1.7% (inactive)
11,CCOC(=O)c1cnc2c(cnn2CC)c1NN=C(C)C,25.4% (inactive)
12,CSc1ccc(C(=O)c2[nH]c(=O)[nH]c2C)cc1,4.93% (inactive)

# Molecular target: Ubiquitin carboxyl-terminal hydrolase 2 (Homo sapiens) (UniProt O75604)
# Sequence (O75604 whole entry, looked up): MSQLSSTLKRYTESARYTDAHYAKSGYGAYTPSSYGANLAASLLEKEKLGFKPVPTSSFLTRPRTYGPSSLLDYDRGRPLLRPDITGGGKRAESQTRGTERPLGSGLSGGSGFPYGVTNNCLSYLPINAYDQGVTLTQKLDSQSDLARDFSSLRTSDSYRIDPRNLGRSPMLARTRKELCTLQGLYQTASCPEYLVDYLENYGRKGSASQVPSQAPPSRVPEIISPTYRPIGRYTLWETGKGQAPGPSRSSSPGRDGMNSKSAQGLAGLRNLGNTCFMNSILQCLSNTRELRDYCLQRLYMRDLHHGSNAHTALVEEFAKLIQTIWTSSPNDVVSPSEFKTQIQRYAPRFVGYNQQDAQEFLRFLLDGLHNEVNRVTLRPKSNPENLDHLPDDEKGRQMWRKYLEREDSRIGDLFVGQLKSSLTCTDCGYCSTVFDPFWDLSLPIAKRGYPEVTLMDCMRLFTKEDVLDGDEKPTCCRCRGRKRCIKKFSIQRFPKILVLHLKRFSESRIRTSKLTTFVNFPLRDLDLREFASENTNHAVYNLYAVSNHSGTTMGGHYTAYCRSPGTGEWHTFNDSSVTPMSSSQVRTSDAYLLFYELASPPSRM
# Assay: qHTS Validation Assay for Inhibitors of Ubiquitin-specific Protease USP2a Using CHOP2 as the Reporter (AID 463106);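 note: plate controls were DMSO for no effect and full inhibition by NEM for full effect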
# Settings: USP2a cleavage of CHOP2 reporter, enzymatic; series mostly up to 38.3 µM; activity, negative = inhibition: at the top concentration
# Procedure, shortened: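 Inhibition is expressed relative to NEM as the full-inhibition control, with concentration-response curves classed by fit quality, magnitude and activity. Enzyme (USP2 core, 10nM) meets 25nM Ub-CHOP2 after compound preincubation; readings are taken at 60min.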
row,SMILES,"activity, negative = inhibition"
1,CC(N=C(NC#N)Nc1ccncc1)C(C)(C)C (stereo not drawn),-0.0608% (inactive)
2,Cc1ccc(/C(=C\CN2CCCC2)c2ccccn2)cc1,-1.62% (inactive)
3,NC(=O)c1cn(Cc2c(F)cccc2F)nn1,-0.295% (inactive)
4,CCN(CC)CCOCCOC(=O)C1(c2ccccc2)CCCC1,-0.574% (inactive)
5,COCCCC/C(=N\OCCN)c1ccc(C(F)(F)F)cc1,-1.97% (inactive)
6,Cc1nc2ccccn2c(=O)c1CCN1CCC(C(=O)c2ccc(F)cc2)CC1,0.909% (inactive)
7,NC1=NCC2c3ccccc3Cc3ccccc3N12 (stereo not drawn),1.08% (inactive)
8,COC(=O)[C@@H](N)Cc1ccc(O)c(O)c1,-0.514% (inactive)
9,CCCN1C[C@H](CSC)C[C@@H]2c3cccc4[nH]cc(c34)C[C@H]21,6.88% (inactive)
10,Cc1cccc(C)c1NC(=O)C(C)N (stereo not drawn),-0.514% (inactive)
11,COc1ccc([C@@H]2Sc3ccccc3N(CCN(C)C)C(=O)[C@@H]2OC(C)=O)cc1,-11.4% (inactive)
12,Cc1scc2c1N(C(=O)CN1CCN(C)CC1)c1ccccc1NC2=O,-0.551% (inactive)
13,C[C@]12CCC(=O)C=C1CC[C@@H]1[C@@H]2CC[C@@]2(C)[C@H]1CC[C@]2(O)C(=O)CO,-2.21% (inactive)
14,CCn1cc(C(=O)O)c(=O)c2cc3c(cc21)OCO3,-0.405% (inactive)
15,CC(C)(C)c1ccc(C(=O)CCCN2CCC(OC(c3ccccc3)c3ccccc3)CC2)cc1,-6.79% (inactive)
16,CN(C)C/C=C(/c1ccc(Br)cc1)c1cccnc1,-1.08% (inactive)
17,CN1C(=O)CC[C@H]1c1cccnc1,0.818% (inactive)
18,CN(C(=O)CCCOc1ccc2[nH]c(=O)ccc2c1)C1CCCCC1,-0.0777% (inactive)

row,SMILES,"activity, negative = inhibition"
1,CC(C)(Oc1ccc(CCNC(=O)c2ccc(Cl)cc2)cc1)C(=O)O,1.58% (inactive)
2,NC(N)=N/N=C/c1c(Cl)cccc1Cl,1.11% (inactive)
3,CC(=O)[C@@]1(O)CC[C@H]2[C@@H]3CCC4=CC(=O)CC[C@]4(C)[C@H]3CC[C@@]21C,-3.05% (inactive)
4,C[C@@H](O)[C@H]1C(=O)N2C(C(=O)O)=C(SCCN=CN)C[C@H]12,-1.55% (inactive)
5,COc1ccc2c(c1OC)C(=O)O[C@@H]2[C@H]1c2c(cc3c(c2OC)OCO3)CCN1C,-3.9% (inactive)
6,C[C@]12CC[C@@H]3c4ccc(O)cc4C[C@@H](CCCCCCCCCS(=O)CCCC(F)(F)C(F)(F)F)[C@H]3[C@@H]1CC[C@@H]2O (stereo partly drawn),-0.318% (inactive)
7,CCn1nc(C(=O)O)c(=O)c2cc3c(cc21)OCO3,1.06% (inactive)
8,COC(=O)C1=C(C)NC(C)=C(C(=O)OCCN(C)Cc2ccccc2)C1c1cccc([N+](=O)[O-])c1 (stereo not drawn),-11.1% (inactive)
9,Brc1c(NC2=NCCN2)ccc2nccnc12,-1.87% (inactive)
10,CN(C)[C@@H]1C(=O)C(C(N)=O)=C(O)[C@@]2(O)C(=O)C3=C(O)c4c(O)ccc(Cl)c4[C@@H](O)[C@H]3C[C@@H]12,1.5% (inactive)
11,CCCCCCCC/C=C\CCCCCCCC(=O)NCc1ccc(O)c(OC)c1,-0.411% (inactive)
12,COC(=O)C1=C(C)NC(C)=C(C(=O)OC(C)(C)CN(C)CCC(c2ccccc2)c2ccccc2)C1c1cccc([N+](=O)[O-])c1 (stereo not drawn),-1.8% (inactive)
13,C[N+](C)(C)CCCCCCCCCC[N+](C)(C)C,-1.84% (inactive)
14,CCOC(=O)c1cnc2c(cnn2CC)c1NN=C(C)C,-0.539% (inactive)
15,CCN(CC)CCCN(c1ccccc1)C1Cc2ccccc2C1,0.677% (inactive)
16,CNCCCN1c2ccccc2CCc2ccccc21,-0.477% (inactive)
17,CN1C[C@H](C(=O)N[C@]2(C)O[C@@]3(O)[C@@H]4CCCN4C(=O)[C@H](Cc4ccccc4)N3C2=O)C[C@@H]2c3cccc4[nH]cc(c34)C[C@H]21,-0.728% (inactive)
18,CSc1ccc(C(=O)c2[nH]c(=O)[nH]c2C)cc1,0.129% (inactive)

# Molecular target: DNA polymerase III PolC-type (Bacillus subtilis (strain 168)) (UniProt P13267)
# Sequence (P13267 whole entry, looked up): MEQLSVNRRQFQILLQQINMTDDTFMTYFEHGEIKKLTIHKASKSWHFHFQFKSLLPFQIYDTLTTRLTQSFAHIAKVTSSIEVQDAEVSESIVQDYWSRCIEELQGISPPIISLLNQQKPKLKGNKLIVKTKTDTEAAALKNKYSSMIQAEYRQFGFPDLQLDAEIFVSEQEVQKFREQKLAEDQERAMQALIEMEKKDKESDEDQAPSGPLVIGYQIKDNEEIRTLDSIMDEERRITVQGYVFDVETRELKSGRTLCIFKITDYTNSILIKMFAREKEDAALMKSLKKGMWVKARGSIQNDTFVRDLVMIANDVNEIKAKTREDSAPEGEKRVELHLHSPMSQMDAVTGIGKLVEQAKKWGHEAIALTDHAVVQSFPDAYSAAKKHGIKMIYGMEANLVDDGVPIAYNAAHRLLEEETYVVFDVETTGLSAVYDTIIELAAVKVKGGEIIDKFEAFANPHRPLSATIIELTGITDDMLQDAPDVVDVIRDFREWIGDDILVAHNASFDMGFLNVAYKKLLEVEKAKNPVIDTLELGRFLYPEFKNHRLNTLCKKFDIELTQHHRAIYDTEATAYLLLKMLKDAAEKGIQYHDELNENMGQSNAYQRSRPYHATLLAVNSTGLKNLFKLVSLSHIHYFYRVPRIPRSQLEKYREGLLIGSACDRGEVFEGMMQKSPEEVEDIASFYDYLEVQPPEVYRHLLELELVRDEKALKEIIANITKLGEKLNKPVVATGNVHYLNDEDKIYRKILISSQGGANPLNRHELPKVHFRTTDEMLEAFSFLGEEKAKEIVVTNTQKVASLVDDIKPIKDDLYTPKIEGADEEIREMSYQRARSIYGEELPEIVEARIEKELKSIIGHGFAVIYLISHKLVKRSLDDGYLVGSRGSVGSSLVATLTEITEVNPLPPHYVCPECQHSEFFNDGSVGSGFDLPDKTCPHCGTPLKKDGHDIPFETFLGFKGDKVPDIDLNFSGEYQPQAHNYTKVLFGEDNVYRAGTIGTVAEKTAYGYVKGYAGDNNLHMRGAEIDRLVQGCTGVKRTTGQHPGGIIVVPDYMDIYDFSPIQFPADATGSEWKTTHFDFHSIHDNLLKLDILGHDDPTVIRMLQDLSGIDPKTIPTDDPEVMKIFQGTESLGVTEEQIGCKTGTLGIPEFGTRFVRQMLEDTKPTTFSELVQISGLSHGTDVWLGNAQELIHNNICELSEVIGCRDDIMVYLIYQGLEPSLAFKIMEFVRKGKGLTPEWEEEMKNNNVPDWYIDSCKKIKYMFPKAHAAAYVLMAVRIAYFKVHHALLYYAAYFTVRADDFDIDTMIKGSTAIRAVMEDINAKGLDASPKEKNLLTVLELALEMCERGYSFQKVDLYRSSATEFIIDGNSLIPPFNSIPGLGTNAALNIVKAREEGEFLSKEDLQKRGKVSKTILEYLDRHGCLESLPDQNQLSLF
# Assay: qHTS Validation Assay for the Inhibitors of DNA Replication in Gram-Positive Bacteria (AID 485295);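 note: reconstituted holoenzyme with PolC plus beta clamp SSB and primase; PicoGreen fluorescence of double-stranded DNA made on primed circular M13 template; 0% = DMSO wells and -100% = EDTA-quenched background wells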
# Settings: Gram-positive bacterial DNA replication assay; series mostly up to 57.1 µM; activity change, negative = inhibition: at the top concentration
# Procedure, shortened: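 Inhibition of DNA synthesis by the reconstituted PolC holoenzyme, monitored through PicoGreen staining of dsDNA formed from ssM13Gori, dNTPs and NTPs, with compound preincubation and room-temperature reaction.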
row,SMILES,"activity change, negative = inhibition"
1,CC(N=C(NC#N)Nc1ccncc1)C(C)(C)C (stereo not drawn),-4.46% (inactive)
2,Cc1ccc(/C(=C\CN2CCCC2)c2ccccn2)cc1,-3.87% (inactive)
3,NC(=O)c1cn(Cc2c(F)cccc2F)nn1,1.19% (inactive)
4,CCN(CC)CCOCCOC(=O)C1(c2ccccc2)CCCC1,-0.357% (inactive)
5,COCCCC/C(=N\OCCN)c1ccc(C(F)(F)F)cc1,4.26% (inactive)
6,Cc1nc2ccccn2c(=O)c1CCN1CCC(C(=O)c2ccc(F)cc2)CC1,7.91% (inactive)
7,NC1=NCC2c3ccccc3Cc3ccccc3N12 (stereo not drawn),-4.05% (inactive)
8,COC(=O)[C@@H](N)Cc1ccc(O)c(O)c1,6.05% (inactive)
9,CCCN1C[C@H](CSC)C[C@@H]2c3cccc4[nH]cc(c34)C[C@H]21,2.76% (inactive)
10,Cc1cccc(C)c1NC(=O)C(C)N (stereo not drawn),3.81% (inactive)
11,COc1ccc([C@@H]2Sc3ccccc3N(CCN(C)C)C(=O)[C@@H]2OC(C)=O)cc1,-13.1% (inactive)
12,Cc1scc2c1N(C(=O)CN1CCN(C)CC1)c1ccccc1NC2=O,-0.613% (inactive)
13,C[C@]12CCC(=O)C=C1CC[C@@H]1[C@@H]2CC[C@@]2(C)[C@H]1CC[C@]2(O)C(=O)CO,-8.38% (inactive)
14,CCn1cc(C(=O)O)c(=O)c2cc3c(cc21)OCO3,0.38% (inactive)
15,CC(C)(C)c1ccc(C(=O)CCCN2CCC(OC(c3ccccc3)c3ccccc3)CC2)cc1,-1.45% (inactive)
16,CN(C)C/C=C(/c1ccc(Br)cc1)c1cccnc1,-3.38% (inactive)
17,CN1C(=O)CC[C@H]1c1cccnc1,9.08% (inactive)
18,CN(C(=O)CCCOc1ccc2[nH]c(=O)ccc2c1)C1CCCCC1,6.45% (inactive)

row,SMILES,"activity change, negative = inhibition"
1,CC(C)(Oc1ccc(CCNC(=O)c2ccc(Cl)cc2)cc1)C(=O)O,-1.23% (inactive)
2,NC(N)=N/N=C/c1c(Cl)cccc1Cl,-0.0244% (inactive)
3,CC(=O)[C@@]1(O)CC[C@H]2[C@@H]3CCC4=CC(=O)CC[C@]4(C)[C@H]3CC[C@@]21C,-4.89% (inactive)
4,C[C@@H](O)[C@H]1C(=O)N2C(C(=O)O)=C(SCCN=CN)C[C@H]12,2.23% (inactive)
5,COc1ccc2c(c1OC)C(=O)O[C@@H]2[C@H]1c2c(cc3c(c2OC)OCO3)CCN1C,1.3% (inactive)
6,C[C@]12CC[C@@H]3c4ccc(O)cc4C[C@@H](CCCCCCCCCS(=O)CCCC(F)(F)C(F)(F)F)[C@H]3[C@@H]1CC[C@@H]2O (stereo partly drawn),1.48% (inactive)
7,CCn1nc(C(=O)O)c(=O)c2cc3c(cc21)OCO3,-1.58% (inactive)
8,COC(=O)C1=C(C)NC(C)=C(C(=O)OCCN(C)Cc2ccccc2)C1c1cccc([N+](=O)[O-])c1 (stereo not drawn),-20.6% (inactive)
9,Brc1c(NC2=NCCN2)ccc2nccnc12,4.3% (inactive)
10,CN(C)[C@@H]1C(=O)C(C(N)=O)=C(O)[C@@]2(O)C(=O)C3=C(O)c4c(O)ccc(Cl)c4[C@@H](O)[C@H]3C[C@@H]12,-6.16% (inactive)
11,CCCCCCCC/C=C\CCCCCCCC(=O)NCc1ccc(O)c(OC)c1,-2.86% (inactive)
12,COC(=O)C1=C(C)NC(C)=C(C(=O)OC(C)(C)CN(C)CCC(c2ccccc2)c2ccccc2)C1c1cccc([N+](=O)[O-])c1 (stereo not drawn),-8.36% (inactive)
13,CCOC(=O)c1cnc2c(cnn2CC)c1NN=C(C)C,-2.79% (inactive)
14,CCN(CC)CCCN(c1ccccc1)C1Cc2ccccc2C1,-5.12% (inactive)
15,CNCCCN1c2ccccc2CCc2ccccc21,2.39% (inactive)
16,CN1C[C@H](C(=O)N[C@]2(C)O[C@@]3(O)[C@@H]4CCCN4C(=O)[C@H](Cc4ccccc4)N3C2=O)C[C@@H]2c3cccc4[nH]cc(c34)C[C@H]21,0.943% (inactive)
17,CSc1ccc(C(=O)c2[nH]c(=O)[nH]c2C)cc1,-5.72% (inactive)
